Holding throughout (test): yeast three-hybrid, YBZ-1, SC-Leu-His + 0.5 mM 3-AT, 4 days
What all share (settings): tags: N-Gal4 AD-HA kept; label: inside an RPR1-promoter hybrid RNA with tandem MS2 sites; ssRNA

The target in one experiment is PUM1 PUF domain R3-RTF (Homo sapiens, UniProt Q14671 828-1176, C935R;R936T;Q939F). Put shortly:
(§1)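 Each repeat of the Pumilio-1 PUF domain was randomized at its three base-contacting residues, and these libraries were co-expressed from a centromeric plasmid with matching RNA elements in strain YBZ-1. After four days on SC-Leu (input) or SC-Leu-His + 0.5 mM 3-AT (selection), the repeat regions were PCR-amplified and Illumina-sequenced. The interaction score compares variant frequency between input and selection as a log change, computed in log2 with a pseudocount of 1 for absent variants.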

In the next experiment the target is PUM1 PUF domain R1-RLT (Homo sapiens, UniProt Q14671 828-1176, S863R;R864L;Q867T). Put shortly:
as §1

The target of another experiment is PUM1 PUF domain R7-RGL (Homo sapiens, UniProt Q14671 828-1176, S1079R;N1080G;E1083L). In short, it runs like this:
as §1

Another experiment has as its target PUM1 PUF domain R8-PWY (Homo sapiens, UniProt Q14671 828-1176, N1122P;Y1123W;Q1126Y). Put shortly: as §1
For a further experiment, the target named is PUM1 PUF domain R8-YYR (Homo sapiens, UniProt Q14671 828-1176, N1122Y;Q1126R). Put shortly: as §1
Sequence of PUM1 PUF domain R8-YYR (Q14671 828-1176 N1122Y/Q1126R): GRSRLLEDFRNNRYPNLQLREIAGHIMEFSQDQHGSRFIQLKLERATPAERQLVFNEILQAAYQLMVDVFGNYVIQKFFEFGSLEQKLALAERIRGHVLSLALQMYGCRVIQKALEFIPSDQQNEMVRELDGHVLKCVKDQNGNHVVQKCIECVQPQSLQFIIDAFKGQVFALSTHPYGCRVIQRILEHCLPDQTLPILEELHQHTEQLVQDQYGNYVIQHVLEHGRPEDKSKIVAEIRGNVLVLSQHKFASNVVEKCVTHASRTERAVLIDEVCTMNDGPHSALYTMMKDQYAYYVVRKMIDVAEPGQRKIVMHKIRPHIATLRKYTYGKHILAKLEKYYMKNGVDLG
A further experiment concerns the target PUM1 PUF domain R8-SYN (Homo sapiens, UniProt Q14671 828-1176, N1122S;Q1126N). Put shortly:
as §1

The target in a further experiment is PUM1 PUF domain R5-ERC (Homo sapiens, UniProt Q14671 828-1176, C1007E;Q1011C). Put shortly: as §1
Sequence of PUM1 PUF domain R5-ERC (Q14671 828-1176 C1007E/Q1011C): as the sequence (Q14671 828-1176 N1122Y/Q1126R) above, with C180E, Q184C, Y295N, R299Q counted along it
For another experiment, the target named is PUM1 PUF domain R5-LHG (Homo sapiens, UniProt Q14671 828-1176, C1007L;R1008H;Q1011G). In short, it runs like this: as §1
Sequence of PUM1 PUF domain R5-LHG (Q14671 828-1176 C1007L/R1008H/Q1011G): as the sequence (Q14671 828-1176 N1122Y/Q1126R) above, with C180L, R181H, Q184G, Y295N, R299Q counted along it
In a further experiment the target is PUM1 PUF domain R5-KRD (Homo sapiens, UniProt Q14671 828-1176, C1007K;Q1011D). Put shortly: as §1
Sequence of PUM1 PUF domain R5-KRD (Q14671 828-1176 C1007K/Q1011D): as the sequence (Q14671 828-1176 N1122Y/Q1126R) above, with C180K, Q184D, Y295N, R299Q counted along it
In another experiment the target is PUM1 PUF domain R5-LWV (Homo sapiens, UniProt Q14671 828-1176, C1007L;R1008W;Q1011V). Put shortly:
as §1

Another experiment concerns the target PUM1 PUF domain R4-ARS (Homo sapiens, UniProt Q14671 828-1176, N971A;H972R;Q975S). In short, it runs like this: as §1
A further experiment concerns the target PUM1 PUF domain R4-CPG (Homo sapiens, UniProt Q14671 828-1176, N971C;H972P;Q975G). In short, it runs like this:
as §1

The target of a further experiment is PUM1 PUF domain R5-KTL (Homo sapiens, UniProt Q14671 828-1176, C1007K;R1008T;Q1011L). In short, it runs like this:
as §1

In another experiment the target is PUM1 PUF domain R5-KQV (Homo sapiens, UniProt Q14671 828-1176, C1007K;R1008Q;Q1011V). Put shortly:
as §1

Sequence of PUM1 PUF domain R1-RLT (Q14671 828-1176 S863R/R864L/Q867T): as the sequence (Q14671 828-1176 N1122Y/Q1126R) above, with S36R, R37L, Q40T, Y295N, R299Q counted along it
Sequence of PUM1 PUF domain R5-LWV (Q14671 828-1176 C1007L/R1008W/Q1011V): as the sequence (Q14671 828-1176 N1122Y/Q1126R) above, with C180L, R181W, Q184V, Y295N, R299Q counted along it
Sequence of PUM1 PUF domain R7-RGL (Q14671 828-1176 S1079R/N1080G/E1083L): as the sequence (Q14671 828-1176 N1122Y/Q1126R) above, with S252R, N253G, E256L, Y295N, R299Q counted along it
Sequence of PUM1 PUF domain R4-CPG (Q14671 828-1176 N971C/H972P/Q975G): as the sequence (Q14671 828-1176 N1122Y/Q1126R) above, with N144C, H145P, Q148G, Y295N, R299Q counted along it
Sequence of PUM1 PUF domain R8-PWY (Q14671 828-1176 N1122P/Y1123W/Q1126Y): as the sequence (Q14671 828-1176 N1122Y/Q1126R) above, with Y295P, Y296W, R299Y counted along it
Sequence of PUM1 PUF domain R8-SYN (Q14671 828-1176 N1122S/Q1126N): as the sequence (Q14671 828-1176 N1122Y/Q1126R) above, with Y295S, R299N counted along it
Sequence of PUM1 PUF domain R5-KQV (Q14671 828-1176 C1007K/R1008Q/Q1011V): as the sequence (Q14671 828-1176 N1122Y/Q1126R) above, with C180K, R181Q, Q184V, Y295N, R299Q counted along it
Sequence of PUM1 PUF domain R3-RTF (Q14671 828-1176 C935R/R936T/Q939F): as the sequence (Q14671 828-1176 N1122Y/Q1126R) above, with C108R, R109T, Q112F, Y295N, R299Q counted along it
Sequence of PUM1 PUF domain R5-KTL (Q14671 828-1176 C1007K/R1008T/Q1011L): as the sequence (Q14671 828-1176 N1122Y/Q1126R) above, with C180K, R181T, Q184L, Y295N, R299Q counted along it
Sequence of PUM1 PUF domain R4-ARS (Q14671 828-1176 N971A/H972R/Q975S): as the sequence (Q14671 828-1176 N1122Y/Q1126R) above, with N144A, H145R, Q148S, Y295N, R299Q counted along it

For the sequence “GGCUAGAACUAGUGGAUCCCCCGGCGCCCGGCGGCUCGAGCCCGGGUAAGUGUAAUUAGUCUGCAUGCCGCCGGGCGCCAUGCCUGCAGGUCGACUCUAGAAAACAUG”, in the experiment with PUM1 PUF domain R3-RTF, the binding signal was 2.83 log2 enrichment (interaction score).
As for “GGCUAGAACUAGUGGAUCCCCCGGCGCCCGGCGGCUCGAGCCCGGGUAAGUGUAAAUCGUCUGCAUGCCGCCGGGCGCCAUGCCUGCAGGUCGACUCUAGAAAACAUG”, the binding signal with PUM1 PUF domain R1-RLT is 4.76 log2 enrichment (interaction score).
Take “GGCUAGAACUAGUGGAUCCCCCGGCGCCCGGCGGCUCGAGCCCGGGUAAGUCUAAAUAGUCUGCAUGCCGCCGGGCGCCAUGCCUGCAGGUCGACUCUAGAAAACAUG”: the binding signal in the experiment with PUM1 PUF domain R7-RGL was 1.29 log2 enrichment (interaction score).
Take “GGCUAGAACUAGUGGAUCCCCCGGCGCCCGGCGGCUCGAGCCCGGGUAAGCGUAAAUAGUCUGCAUGCCGCCGGGCGCCAUGCCUGCAGGUCGACUCUAGAAAACAUG”: the results for the binding signal in the experiment with PUM1 PUF domain R8-PWY, in the experiment with PUM1 PUF domain R8-YYR and in the experiment with PUM1 PUF domain R8-SYN were 2.57 log2 enrichment (interaction score), 5.94 log2 enrichment (interaction score) and 2.66 log2 enrichment (interaction score), respectively.
As for “GGCUAGAACUAGUGGAUCCCCCGGCGCCCGGCGGCUCGAGCCCGGGUAAGUGUGAAUAGUCUGCAUGCCGCCGGGCGCCAUGCCUGCAGGUCGACUCUAGAAAACAUG”, the binding signal is 3.21 log2 enrichment (interaction score) with PUM1 PUF domain R5-ERC, 4.33 log2 enrichment (interaction score) with PUM1 PUF domain R5-LHG, 1.06 log2 enrichment (interaction score) in the experiment with PUM1 PUF domain R5-KRD and 1.82 log2 enrichment (interaction score) with PUM1 PUF domain R5-LWV.
As for “GGCUAGAACUAGUGGAUCCCCCGGCGCCCGGCGGCUCGAGCCCGGGUAAGUGUACAUAGUCUGCAUGCCGCCGGGCGCCAUGCCUGCAGGUCGACUCUAGAAAACAUG”, the binding signal with PUM1 PUF domain R4-ARS was 3.28 log2 enrichment (interaction score); in the experiment with PUM1 PUF domain R4-CPG it was 2.44 log2 enrichment (interaction score).
As for “GGCUAGAACUAGUGGAUCCCCCGGCGCCCGGCGGCUCGAGCCCGGGUAAGUGUUAAUAGUCUGCAUGCCGCCGGGCGCCAUGCCUGCAGGUCGACUCUAGAAAACAUG”, the binding signal was 1.72 log2 enrichment (interaction score) with PUM1 PUF domain R5-KTL, 4.94 log2 enrichment (interaction score) in the experiment with PUM1 PUF domain R5-KRD, 2.42 log2 enrichment (interaction score) with PUM1 PUF domain R5-KQV and 2.42 log2 enrichment (interaction score) with PUM1 PUF domain R5-LWV.
As for “GGCUAGAACUAGUGGAUCCCCCGGCGCCCGGCGGCUCGAGCCCGGGUAAGUGUAAAUGGUCUGCAUGCCGCCGGGCGCCAUGCCUGCAGGUCGACUCUAGAAAACAUG”, in the experiment with PUM1 PUF domain R1-RLT, the binding signal is 3.03 log2 enrichment (interaction score).

The values are drawn from publication PMC8384837, “Expanding the binding specificity for RNA recognition by a PUF domain”.
